Compound activity deposited in PubChem by National Center for Advancing Translational Sciences (NCATS).
Shown are actives, neighbours in structure and some others; about 10% of the full set was active somewhere.
CtBP-E1A blk: qHTS Assay for Inhibitors of the CtBP/E1A Interaction | CtBP / adenovirus E1A interaction (AlphaScreen) | activity change, % (concentration not given with the values) | AID 651724, 2012 | AlphaScreen GST-E1A/His-CtBP binding, 1536-well; stronger effect = lower value | hit rate 0.49% among 340,000; in the data active = activity change below about -65%; inconclusive = mostly about -30% to -63%; also: % is scaled to controls: 0 for no effect and ±100 for the full control effect
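Protein mix (5X: 125 nM each GST-E1A, His-CtBP) was incubated with pinned compound 2 h at 37 deg C in dark, in 50 mM Tris pH 8.0 buffer with 300 mM NaCl. Glutathione donor and nickel acceptor beads followed; AlphaScreen signal read after 1 h.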
JMJD2A Tudor inh: qHTS Assay for Inhibitors of JMJD2A-Tudor Domain | Lysine-specific demethylase 4A (Homo sapiens), O75164 | AlphaScreen JMJD2A-Tudor / H3K4me3 peptide binding | Potency, µM (highest dose often 114 µM), without a hit: top-dose activity change, negative = inhibition, actives largely listed as inhibitors | hit rate 4.4% among 390,000 | AID 504339, 2011; also: potency is read from the fitted curve at half-maximal effect; % is scaled to controls: 0 for no effect and ±100 for the full control effect; nearly all actives have a fitted effect of over 50% in size
G9a block: qHTS Assay for Inhibitors of Histone Lysine Methyltransferase G9a; Histone-lysine N-methyltransferase EHMT2 (Homo sapiens), Q96KQ7; G9a H3K9 monomethylation, AlphaScreen, 2 h; Potency, µM (top dose mostly 102 µM), for the others: at the top dose activity, negative = inhibition, hits mostly inhibitors; hit rate 8.8% among 350,000; AID 504332, 2011; also: potency is read from the fitted curve at half-maximal effect; % is scaled to controls: 0 for no effect and ±100 for the full control effect; nearly all actives have a fitted effect of over 75% in size
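G9a (20 nM) was preincubated 15 min with compound, then reacted 2 h at room temperature with 500 nM biotin-H3K9 peptide and 20 µM SAM. Monomethyl-H3K9 detected by AlphaScreen using anti-H3K9me1 antibody.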
BAZ2B inh: qHTS Assay for Inhibitors of BAZ2B. AlphaScreen BAZ2B-H3K14Ac peptide displacement. Potency, µM (series often up to 114 µM), for inactives: top-dose activity change, negative = inhibition, actives largely listed as inhibitors. hit rate 4.4% among 360,000. AID 504333, 2011; also: potency is read from the fitted curve at half-maximal effect; % is scaled to controls: 0 for no effect and ±100 for the full control effect; nearly all actives have a fitted effect of over 60% in size
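In this displacement format the biotinylated H3(5-23) peptide acetylated at Lys14 serves as ligand at 50 nM, with BAZ2B at 50 nM in PBS pH 7.4 containing 0.01% Tween-20. Donor and acceptor beads are 10 ug/mL final.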
Six1-Eya2 blk: qHTS Assay for Inhibitors of the Six1/Eya2 Interaction; Homeobox protein SIX1 (Homo sapiens) + Protein phosphatase EYA2 (Homo sapiens), …; AlphaScreen GST-Six1/His-Eya2 binding, biochemical; stronger effect = lower value; activity change, % (test concentration not listed); hit rate 0.56% among 360,000; in the data active = activity change below about -65%; inconclusive = mostly about -30% to -63%; also: % is scaled to controls: 0 for no effect and ±100 for the full control effect
Target sequence (O00167 whole entry, looked up): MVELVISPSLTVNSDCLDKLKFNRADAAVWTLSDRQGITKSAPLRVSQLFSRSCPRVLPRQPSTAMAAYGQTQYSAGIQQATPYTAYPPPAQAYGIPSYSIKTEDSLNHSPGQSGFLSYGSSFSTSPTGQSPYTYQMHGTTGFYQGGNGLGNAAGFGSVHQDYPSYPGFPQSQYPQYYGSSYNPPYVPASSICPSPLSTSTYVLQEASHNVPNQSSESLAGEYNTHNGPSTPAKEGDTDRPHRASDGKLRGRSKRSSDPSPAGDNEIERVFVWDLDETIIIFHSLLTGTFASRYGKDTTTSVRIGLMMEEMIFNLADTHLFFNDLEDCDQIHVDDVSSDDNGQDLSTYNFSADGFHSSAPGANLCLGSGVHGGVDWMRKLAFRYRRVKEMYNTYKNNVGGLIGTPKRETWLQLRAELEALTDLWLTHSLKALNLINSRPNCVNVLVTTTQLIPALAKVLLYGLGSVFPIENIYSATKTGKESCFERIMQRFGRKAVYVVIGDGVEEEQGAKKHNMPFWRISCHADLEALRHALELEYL
Target sequence (Q15475 whole entry, looked up): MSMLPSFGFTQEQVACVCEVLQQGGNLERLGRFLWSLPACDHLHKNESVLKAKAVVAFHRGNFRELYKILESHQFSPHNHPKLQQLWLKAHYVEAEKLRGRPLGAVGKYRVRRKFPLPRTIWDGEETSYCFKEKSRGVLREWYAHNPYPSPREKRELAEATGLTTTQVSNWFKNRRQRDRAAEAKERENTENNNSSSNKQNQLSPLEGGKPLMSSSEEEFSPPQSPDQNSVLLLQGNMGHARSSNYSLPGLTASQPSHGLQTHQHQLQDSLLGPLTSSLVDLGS
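AlphaScreen with GST-Six1 and His-Eya2 (5X mix: 250 nM and 500 nM), glutathione donor and nickel acceptor beads; buffer 50 mM Tris pH 8.0, 300 mM NaCl, 1 mM TCEP; 1 h at 37 C in the dark.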
HP1b chromo inh: HTS for Inhibitors of HP1-beta Chromodomain Interactions with Methylated Histone Tails | hit rate 0.56% among 390,000 | AlphaScreen HP1-beta / biotin-H3K9me3 peptide binding | Chromobox protein homolog 1 (Homo sapiens), P83916 | Potency, µM (series often up to 114 µM), for inactives: at the top dose activity change, negative = inhibition, most hits filed as inhibitors; also: potency is read from the fitted curve at half-maximal effect; nearly all actives have a fitted effect of over 70% in size
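HP1-beta protein (50 nM final) preincubated 30 min at room temperature with biotinylated H3(1-18)K9me3 peptide (50 nM) in PBS pH 7.4, 0.01% Tween-20, then compound added for 30 min. AlphaScreen streptavidin donor/nickel chelate acceptor beads (10 ug/mL final), 30 min dark, luminescence read.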
Active calls of the source: *; ? = inconclusive; · = no result shown; [ ] = another dose, or the depositor's remark. Unless noted, calls follow the shape of the dose curve; as a rule, active = well fitted inhibition curve with a large enough effect; inconclusive = small, poorly fitted or top-dose-only effect; inactive = no such curve, though single readings can be large or run the other way.

SMILES	CtBP-E1A blk	JMJD2A Tudor inh	G9a block	BAZ2B inh	Six1-Eya2 blk	HP1b chromo inh
COc1cccc(-c2nn(-c3ccccc3)cc2CN(C)Cc2c(C)nc3ccccn23)c1	·	56.2µM*	?	-38.1%	-2.8	-27.9%
O=C(NCc1cccs1)c1ccc(CSc2nc3ccncc3n2Cc2ccccc2F)cc1	·	-24.4%	-0.4%[59 µM]	18.9%	·	68.7%
Cc1ccc(-c2cc(C(=O)NCc3ccco3)c3ccccc3n2)s1	0.6	-31.9%	50.1µM*	?	1.2	22.8%
Nc1c2c(nc3ccccc13)N(C1CCCCC1)CC2	5.6	7.08µM*	?	?	-2.5	-18.5%
Cc1ccccc1NC(=O)CSc1nc2c(oc3ccccc32)c(=O)n1-c1ccccc1F	·	-8.0%	-9.8%[59 µM]	-5.6%	·	25.9%
COc1ccc(NC(=O)c2oc3ccccc3c2NC(=O)c2cc(=O)c3c(C)cc(C)cc3o2)cc1	·	-7.6%	0.2%[59 µM]	-3.2%	·	35.1%
CC(=O)Nc1cc2c(s1)c1cnn(Cc3ccccc3F)c(=O)c1n2C	·	·	-26.8%[12.7 µM]	-1.1%	·	·
CC(C)OCC(O)CN1CCNCC1 (configuration not stated)	-4.9	79.4µM*	?	-4.4%	3.5	18.8%
Cc1cc(C)c(NC(=O)C(=O)NCC(c2cccnc2)N2CCN(Cc3ccccc3)CC2)c(C)c1 (configuration not stated)	·	-12.5%	-4.9%[59 µM]	2.6%	·	21.8%
C=C(C)COc1ccc2c(CC)cc(=O)oc2c1	·	20µM*	144.9%	70.8%	12.2	36.1%
CC(C)Cn1c(=O)c2sccc2n2c(CCCC(=O)NC3CCCCC3)nnc12	·	-13.2%	1.8%[59 µM]	-12.2%	·	-3.9%
N#Cc1nc(-c2ccccc2)oc1N1CCC(C(N)=O)CC1	-8.9	-18.2%	-2.2%	-4.9%	1.5	-4.6%
O=C(O)c1ccc(Cl)c(S(=O)(=O)N(Cc2ccccc2)c2ccc(Cl)cc2)c1	-18.3	-17.4%	50.1µM*	-22.7%	-5.4	17.2%
CC1=NN(c2ccccc2)C(=O)/C1=C/C=C/c1ccccc1	-16.5	8.91µM*	5.01µM*	7.94µM*	-5.3	31.6µM*
CCOC(=O)C1CCN(c2ccccc2CN2CCN(c3ccccc3OCC)CC2)CC1	-1.7	-20.1%	-42.0%	-25.8%	3.8	5.2%
Cn1c(SCC(=O)N2CCN(c3ccccc3)CC2)nnc1-c1ccccc1	-0.8	-8.3%	50.1µM*	-19.6%	-3.6	21.2%
CCC(CO)N=CC1=C(O)CC(C)(C)CC1=O (configuration not stated)	-18.1	-10.9%	70.8µM*	-1.0%	8.5	19.7%
Cn1nc(-c2ccc(Cl)cc2)c2cc(C(=O)NCCN3CCOCC3)sc21	?	-17.9%	70.8µM*	8.9%	?	16.5%
COc1ccccc1C(=O)Nc1ccc(S(=O)(=O)Nc2cc(C)nc(C)n2)cc1	-1.1	-1.3%	2.1%[12.7 µM]	5.1%	-2.6	28.2%
S=C(c1cn(CCOc2ccccc2)c2ccccc12)N1CCCC1	-21.0	-27.4%	35.5µM*	-34.7%	-21.0	-8.9%
Cc1cc(C(=O)CSc2nnc(-c3cccs3)n2Cc2ccccc2)c(C)n1C	-20.4	?	?	·	-24.8	-22.1%
COc1ccc([N+](=O)[O-])cc1N1C(=O)c2cccc3cccc(c23)C1=O	-3.5	-4.1%	?	-23.1%	2.9	16.8%
CCN1CCN(C(=S)NCCc2ccccc2)CC1	-2.5	3.16µM*	?	79.4µM*	4.7	?
O=C(CCCn1c(=O)c2ccccc2n(Cc2cccc(Cl)c2)c1=O)NCCc1ccc(Cl)cc1	·	-12.6%	-3.9%[59 µM]	1.6%	·	26.0%
